PubChem BioAssay (NCI)
Compounds without any hit were thinned out: in the full panel of roughly 79,000, 15% have a hit. A number with no mark means an inactive call. Calls of active or inactive are those of the source. Cut-off read from the data, not from the text of the source: active = growth inhibition above about 70%; inactive = the rest.

Assay: NCI Yeast Anticancer Drug Screen. Data for the rad50 strain (AID 155);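 note: 0% = growth of vehicle-only cultures of the same strain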
Settings: S. cerevisiae rad50 strain growth inhibition; at 50.0 µM; hits give high values
Method in brief: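 Inhibition values express reduced yeast growth in compound-treated cultures relative to vehicle-treated controls.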

SMILES	growth inhibition
Nc1nc2c(ccc3ccccc32)s1	66%
O=C(O)CCCCC1CCCCC1.[Cu+2]	14.7%
O=Cc1ccc(O)c2ccccc12	63.2%
CC(=Nc1ccc(N(C)C)cc1)c1ccccc1	69.7%
C/C(Cl)=N\OC(=O)Nc1ccc(C)cc1	55.6%
COC(=O)C1CCC(c2ccccc2)CC1C(=O)OC (stereo not given)	24.9%
CCCCNC(=S)NC1C2CC3CC(C2)CC1C3 (stereo not given)	97.4% (active)
CCN(CC)CCOC(=O)CCN1CC2CCC(CC2)C1	-35.6%
CCOc1ccc(-c2nc3ccc(-c4nc5ccc(N6CCN(C)CC6)cc5[nH]4)cc3[nH]2)cc1	88.7% (active)
NC(CCC(=O)NC(CS(=O)(=O)O)C(=O)O)C(=O)O (stereo not given)	13.2%
CSc1cc(C(=O)O)nc(N)n1	-5.65%
CCN(CC)CCCNc1c(O)cc(C)c2sc3ccccc3c(=O)c12	98.7% (active)
C=C1C(=O)OC2C1CC1OC2C(C)CCC/C(C)=C\CCC1(C)O (stereo not given)	92.5% (active)
O=C1C=CC2=Nc3ccccc3CCC2=C1	90% (active)
CC(C)CC(CC(C)C)OP(=O)(O)OC(CC(C)C)CC(C)C	80.1% (active)
O=C(O)c1ccccc1Cc1ccc2c(c1)Cc1ccccc1-2	62.5%
Nc1c(F)cccc1F	-16.3%
COc1cc(OC)c(SSCCCCS(=O)O)c(OC)c1	10.6%
S=C1Nc2cnc3ccccc3c2SC1c1ccccc1 (stereo not given)	87% (active)
CC(C)CCCC(C)[C@H]1CCC(C2C[C@@H](O)[C@@H]3CC(O)[C@@H](O)C[C@]3(CO)C2=O)[C@]1(C)CCO (stereo not given in full)	92.5% (active)

SMILES	growth inhibition
CN(C)CC(CN(C)C)C(=O)c1ccc(Oc2ccc(Cl)c(Cl)c2)cc1	93.9% (active)
CN1c2ccccc2C(C)(C)C12C=Cc1cc(O)ccc1O2 (stereo not given)	70.8% (active)
CC(C)Cc1ncc(CC(C)C)n(O)c1=O	89.2% (active)
Nc1ccc(SSc2ccc(N)cc2)cc1	93% (active)
N#CCC1CC(=O)c2[nH]c3ccccc3c2C1 (stereo not given)	8.85%
O=C1c2ccccc2C(=O)c2sccc21	95.8% (active)
CC/C(=C(\CC)c1ccc(O)c(CN(C)C)c1)c1ccc(OC)cc1	98.5% (active)
O=S(=O)(O)N=Nc1ccc(O)cc1	91.5% (active)
O=C1CCSC(=S)N1c1ccc(N=Nc2ccccc2)cc1	75.4% (active)
CC(C)C(=O)NNc1ccccc1	93.1% (active)
O=C(CBr)c1ccc2cc(Br)c3ccccc3c2c1	64%
O=C1c2cc3c(cc2CC1Br)CCC3 (stereo not given)	79.5% (active)
O=C1NC(=O)N(c2ccc(Cl)c(Cl)c2)C1=O	71.2% (active)
C[n+]1c(-c2cccc(OCCOCCOc3cccc(-c4c5cc(N)ccc5c5ccc(N)cc5[n+]4C)c3)c2)c2cc(N)ccc2c2ccc(N)cc21	85.5% (active)
N#CC(C#N)C(C#N)c1ccc(Cl)c(Cl)c1 (stereo not given)	99.7% (active)
CCCCCCCCCCCCOC(=O)C[n+]1cccc(C(=O)Nc2ccc(Cl)cc2)c1	98.8% (active)
CCC(=O)c1ccc2ccc3ccccc3c2c1	62.5%
Cc1ccc(S(=O)(=O)NC(=O)CC2CCCCC2)cc1	91.2% (active)
c1ccc(N/N=C(/CC/C(=N\Nc2ccccc2)c2ccccc2)c2ccccc2)cc1	95.5% (active)
Cc1c(N)cc(I)cc1[N+](=O)[O-]	-4.65%

Assay: NCI Yeast Anticancer Drug Screen. Data for the mec2-1 strain (AID 157)
Settings: S. cerevisiae mec2-1 strain, at 5.0 µM (retest, dose inferred, filed as 0.5), hits give high values
Method in brief: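 Readout is yeast growth inhibition, normalised to vehicle-treated controls, in the mec2-1 strain exposed to compound.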

SMILES	growth inhibition
Nc1nc2c(ccc3ccccc32)s1	-17%
O=C(O)CCCCC1CCCCC1.[Cu+2]	23%
O=Cc1ccc(O)c2ccccc12	1%
CC(=Nc1ccc(N(C)C)cc1)c1ccccc1	-11%
C/C(Cl)=N\OC(=O)Nc1ccc(C)cc1	-2%
COC(=O)C1CCC(c2ccccc2)CC1C(=O)OC (stereo not given)	0%
CCCCNC(=S)NC1C2CC3CC(C2)CC1C3 (stereo not given)	-4%
CCN(CC)CCOC(=O)CCN1CC2CCC(CC2)C1	13%
CCOc1ccc(-c2nc3ccc(-c4nc5ccc(N6CCN(C)CC6)cc5[nH]4)cc3[nH]2)cc1	23%
NC(CCC(=O)NC(CS(=O)(=O)O)C(=O)O)C(=O)O (stereo not given)	3%
CSc1cc(C(=O)O)nc(N)n1	6%
CCN(CC)CCCNc1c(O)cc(C)c2sc3ccccc3c(=O)c12	6%
C=C1C(=O)OC2C1CC1OC2C(C)CCC/C(C)=C\CCC1(C)O (stereo not given)	2%
O=C1C=CC2=Nc3ccccc3CCC2=C1	-57%
CC(C)CC(CC(C)C)OP(=O)(O)OC(CC(C)C)CC(C)C	11%
O=C(O)c1ccccc1Cc1ccc2c(c1)Cc1ccccc1-2	-5%
Nc1c(F)cccc1F	2%
COc1cc(OC)c(SSCCCCS(=O)O)c(OC)c1	1%
S=C1Nc2cnc3ccccc3c2SC1c1ccccc1 (stereo not given)	7%
CC(C)CCCC(C)[C@H]1CCC(C2C[C@@H](O)[C@@H]3CC(O)[C@@H](O)C[C@]3(CO)C2=O)[C@]1(C)CCO (stereo not given in full)	-13%

SMILES	growth inhibition
CN(C)CC(CN(C)C)C(=O)c1ccc(Oc2ccc(Cl)c(Cl)c2)cc1	8%
CN1c2ccccc2C(C)(C)C12C=Cc1cc(O)ccc1O2 (stereo not given)	9%
CC(C)Cc1ncc(CC(C)C)n(O)c1=O	26%
Nc1ccc(SSc2ccc(N)cc2)cc1	-3%
N#CCC1CC(=O)c2[nH]c3ccccc3c2C1 (stereo not given)	-49%
O=C1c2ccccc2C(=O)c2sccc21	-36%
CC/C(=C(\CC)c1ccc(O)c(CN(C)C)c1)c1ccc(OC)cc1	9%
O=S(=O)(O)N=Nc1ccc(O)cc1	1%
O=C1CCSC(=S)N1c1ccc(N=Nc2ccccc2)cc1	9%
CC(C)C(=O)NNc1ccccc1	1%
O=C(CBr)c1ccc2cc(Br)c3ccccc3c2c1	84% (active)
O=C1c2cc3c(cc2CC1Br)CCC3 (stereo not given)	99% (active)
O=C1NC(=O)N(c2ccc(Cl)c(Cl)c2)C1=O	1%
C[n+]1c(-c2cccc(OCCOCCOc3cccc(-c4c5cc(N)ccc5c5ccc(N)cc5[n+]4C)c3)c2)c2cc(N)ccc2c2ccc(N)cc21	6%
N#CC(C#N)C(C#N)c1ccc(Cl)c(Cl)c1 (stereo not given)	72% (active)
CCCCCCCCCCCCOC(=O)C[n+]1cccc(C(=O)Nc2ccc(Cl)cc2)c1	56%
CCC(=O)c1ccc2ccc3ccccc3c2c1	8%
Cc1ccc(S(=O)(=O)NC(=O)CC2CCCCC2)cc1	9%
c1ccc(N/N=C(/CC/C(=N\Nc2ccccc2)c2ccccc2)c2ccccc2)cc1	4%
Cc1c(N)cc(I)cc1[N+](=O)[O-]	9%
